# Sampled rows, rich in hits. Any-hit rate of the full collection: about 3.3%.
# TLR9-MyD88 block – inhibitors of TLR9-MyD88 association in cells, primary screen, cell-based, CHO, BLA complementation, fluorescence. Toll-like receptor 9 (Homo sapiens) + Myeloid differentiation primary response protein …. CCF4 FRET ratio. inhibition, % at 4.98 µM. actives 0.21% (n = 340,000);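 active means inhibition above the mean over all tested compounds plus 3 SD, cut at about 21% in these data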;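 further: 0% = DMSO only wells and 100% = clavulanate BLA inhibitor control wells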
# NOD2 RIPK2 PPI – NOD2-RIPK2 binding disruptors in cells, primary screen, fluorescence, CHO cells, BLA complementation | inhibition, % at 4.98 µM | Receptor-interacting serine/threonine-protein kinase 2 (Homo sapiens), O43353 | actives 0.38% (n = 360,000) | AID 624267, 2012 | CCF4 ratio; in the data active means inhibition above about 21%;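 further: 0% = vehicle only and 100% = reference blocker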
# Target sequence (O43353 whole entry, looked up): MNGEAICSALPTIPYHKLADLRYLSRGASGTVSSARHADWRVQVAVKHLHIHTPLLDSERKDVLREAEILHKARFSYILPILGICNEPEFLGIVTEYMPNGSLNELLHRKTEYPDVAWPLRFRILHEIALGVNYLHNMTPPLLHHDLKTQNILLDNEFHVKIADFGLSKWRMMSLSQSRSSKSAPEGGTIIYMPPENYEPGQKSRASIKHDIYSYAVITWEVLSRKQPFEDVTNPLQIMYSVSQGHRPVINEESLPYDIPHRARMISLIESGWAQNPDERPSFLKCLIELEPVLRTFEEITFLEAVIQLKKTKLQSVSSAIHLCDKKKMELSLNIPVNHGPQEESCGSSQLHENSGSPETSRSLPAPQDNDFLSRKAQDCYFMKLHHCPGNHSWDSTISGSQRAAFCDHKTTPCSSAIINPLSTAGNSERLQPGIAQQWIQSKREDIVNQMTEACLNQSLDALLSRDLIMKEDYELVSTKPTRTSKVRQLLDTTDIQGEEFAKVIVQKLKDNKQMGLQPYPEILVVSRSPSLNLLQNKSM
# rCAG binder – binders of r(CAG) RNA repeats, primary screen, biochemical, fluorescence | actives 1.3% (n = 370,000) | inhibition, % at 3 µM | AID 651821, 2012 | r(CAG) RNA repeat, TO-PRO-1 dye displacement fluorescence;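 active means inhibition above the plate cutoff, the mean of all test compounds on that plate plus 3 SD, cut at about 35% in these data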;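 further: 0% = DMSO alone and 100% = 100 µM mitoxantrone as full dye displacement; higher means more dye released from RNA so lower well fluorescence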
# PRMT1 inh – PRMT1 methyltransferase inhibitors, primary screen, biochemical, fluorescence polarization. actives 1.3% (n = 370,000). Protein arginine N-methyltransferase 1 (Homo sapiens), Q99873. inhibition, % at 2.79 µM. recombinant PRMT1, activity-based probe fluorescence polarization;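 active means inhibition above about 21% made by adding two undisclosed values, limit read from the data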
# TLR4 MyD88 comp – inhibitors of TLR4-MyD88 association in cells, primary screen, cell-based, HeLa CL3-4, BLA complementation, FRET ratio. HeLa CL3-4 TLR4/MyD88 BLA complementation. Toll-like receptor 4 (Homo sapiens) + Myeloid differentiation primary response protein …. actives 0.18% (n = 200,000). inhibition, % at 8.4 µM; in the data active means inhibition above about 25%;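 further: 0% = vehicle and 100% = reference inhibitor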
# ABHD5-PLIN5 inh – ABHD5-PLIN5 interaction inhibitors, primary screen, cell lysate, split luciferase complementation, luminescence; Split G. princeps luciferase complementation, 4 h; inhibition, % at 4 µM; Perilipin-5 (Homo sapiens) + 1-acylglycerol-3-phosphate O-acyltransferase ABHD5 (Homo …; actives 0.78% (n = 360,000);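 active means inhibition above the mean inhibition across every tested compound plus 3 SD, cut at about 22% in these data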;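 further: 0% = DMSO only wells and the 100% control is not disclosed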
# rCAG bind conf – small molecules binding CAG repeat RNA – biochemical, fluorescence, confirmation. actives 70% (n = 4,300). r(CAG) RNA repeat, TO-PRO-1 dye displacement fluorescence. inhibition, % at 3 µM. shares compounds with rCAG binder;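 active means inhibition above a per-plate cutoff, the mean inhibition of sample wells plus 3 SD, cut at about 35% in these data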;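 further: loss of TO-PRO-1 fluorescence as compound displaces dye from 1x1 AA loop RNA; 0% = DMSO only wells and 100% = 100 µM mitoxantrone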
# dCAG dye counter – displacement of TO-PRO-1 from CAG DNA duplex, counter-screen for rCAG RNA repeat binder project, biochemical, fluorescence, TO-PRO-1 dye, d(CAG) DNA oligo; inhibition, % at 3 µM; actives 94% (n = 4,300); d(CAG) DNA oligo TO-PRO-1 dye displacement; AID 652068, 2013; shares compounds with rCAG binder;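 active means inhibition above its plate's cutoff, the mean test-well inhibition plus 3 SD, cut at about 4.8% in these data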;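 further: 0% = DNA dye mix with DMSO and 100% = 100 µM mitoxantrone; hits displace the dye from DNA and so lower well fluorescence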
# * hit, by the source's call; nt = no result shown.
SMILES,TLR9-MyD88 block,NOD2 RIPK2 PPI,rCAG binder,PRMT1 inh,TLR4 MyD88 comp,ABHD5-PLIN5 inh,rCAG bind conf,dCAG dye counter
NS(=O)(=O)c1ccc2nc(NC(=O)Nc3ccc(F)cc3)sc2c1,1.2,0.7,56.8*,1.0,nt,-1.9,30.2,23.6*
CC(C)c1ccc(N2CCN(C(=O)c3ccccc3NC(=O)/C=C\C(=O)O)CC2)cc1,6.7,-4.8,3.0,16.9,3.1,-1.2,nt,nt
O=C(O)CN1C(=O)/C(=C\c2cccc(OCc3ccccc3)c2)SC1=S,1.7,1.6,81.3*,30.1*,nt,-11.1,72.1*,35.3*
CS(=O)(=O)N(CC(=O)N1CCCC1)Cc1ccc(Cl)cc1,4.0,-9.2,0.9,-1.5,5.9,-0.8,nt,nt
CCOc1ccc(C(=O)N[C@H](C(=O)Nc2ccc(S(=O)(=O)Nc3nccs3)cc2)C(C)C)cc1,1.8,-10.6,47.3*,0.5,nt,-3.1,45.9*,15.1*
CC1CCN(C(=O)COC(=O)CSc2ccc(C(N)=O)cc2[N+](=O)[O-])CC1,-0.1,-31.6,-0.2,1.1,nt,6.8,nt,nt
NS(=O)(=O)c1ccc2c(c1)C1C=CCC1C(C1CC=CCC1)N2 (centres undefined),1.1,2.4,61.7*,36.7*,1.1,10.2,26.2,13.9*
C[C@H](CO)N1C[C@H](C)[C@@H](CN(C)S(=O)(=O)c2cn(C)cn2)Oc2ccc(NC(=O)Cc3ccccc3)cc2C1=O,0.5,-1.8,-2.8,-3.0,nt,-1.4,nt,nt
CCOc1ccc(NC(=O)Nc2cc(-c3ccccc3)sc2C(=O)OC)cc1,-0.2,-1.1,2.8,-2.9,-5.8,1.2,nt,nt
CC(=O)CC[C@@H]1CC[C@]2(CCCN(S(=O)(=O)c3ccccc3)C2)O1,nt,nt,0.3,-3.4,nt,nt,nt,nt
COc1ccc(Cl)cc1NC(=O)[C@@]1(CC(=O)O)CC(/C=C/c2ccccc2)=NO1,0.2,-1.8,38.1*,0.8,nt,-8.2,35.8*,8.2*
CCN1C(=O)S/C(=C/c2c(OCc3ccc(C(=O)O)cc3)ccc3ccccc23)C1=O,0.8,-10.2,49.8*,0.8,7.9,3.6,67.1*,26.6*
CC12CCC(O)CC1=CCC1C2CCC2(C)C3=NN=CC3CC12 (centres undefined),-4.1,0.8,-0.2,5.2,nt,2.7,nt,nt
CC(C)(C)OC(=O)C[C@H]1C/C=C\C[C@H](CC(=O)N[C@H](CO)Cc2ccccc2)C(=O)N2CCC[C@@H]2COC1=O,3.7,-2.4,-11.0,-3.1,nt,5.6,nt,nt
CNc1ccc(/C=C(\CCC(=O)O)c2nc3ccccc3s2)cc1[N+](=O)[O-],2.6,-5.8,77.7*,4.8,-5.4,3.5,82.0*,38.8*
Cc1ccc2c(c1)c(N=O)c(O)n2Cc1ccc(Cl)cc1,12.8,1.3,1.2,3.3,16.9,-5.6,nt,nt
COc1cccc(/C=C2\SC(=S)N(NS(=O)(=O)c3ccc(C)cc3)C2=O)c1OC,-3.5,-7.1,74.7*,-0.1,nt,-4.6,65.9*,28.0*
CCOc1ccc(Nc2nc(Cc3nnc(SCC(=O)O)o3)cs2)cc1,0.1,0.1,45.6*,14.9,-0.9,-19.9,28.5,9.0*
Nc1nc(N)c(N=O)c(Nc2cccc(Cl)c2)n1,nt,-1.8,1.2,6.1,nt,7.0,nt,nt
Cc1ccc(C(=O)N/C(=C\c2ccc(-c3cccc([N+](=O)[O-])c3)o2)C(=O)NCCCN(C)C)cc1,0.1,8.7,13.2,0.4,nt,9.3,nt,nt
Cc1cc(F)ccc1S(=O)(=O)Nc1ncnc2sc3c(c12)CCC3,-8.7,2.7,33.2,4.2,1.2,-16.4,nt,nt
C=CCn1c(SCC(=O)N2N=C(c3ccco3)CC2c2ccco2)nnc1-c1ccncc1 (centres undefined),-6.0,-0.4,-3.8,2.5,-3.0,1.7,nt,nt
COc1cc(-c2c(C#N)c(=O)[nH]c3c2c(C)nn3-c2ccccc2)ccc1O,0.8,-0.1,35.5*,0.3,1.8,-1.2,29.7,6.3*
O=C(O)c1cccc(NC(=O)c2cccc(S(=O)(=O)N3CCc4ccccc4C3)c2)c1,0.0,12.5,37.0*,3.5,7.2,-1.2,22.7,4.5*
COc1ccc(NC(=O)CSc2nnc(-c3cccs3)n2N)cc1S(N)(=O)=O,3.0,6.0,1.8,13.1,nt,2.1,nt,nt
SMILES,TLR9-MyD88 block,NOD2 RIPK2 PPI,rCAG binder,PRMT1 inh,TLR4 MyD88 comp,ABHD5-PLIN5 inh,rCAG bind conf,dCAG dye counter
Cc1ccccc1OCC(=O)Nc1ccc(C(=O)Nc2ccccc2C(=O)O)cc1,-2.7,-0.3,48.6*,2.1,nt,3.2,72.8*,36.9*
COc1ccc(-c2nc(/C=C3\C(C)=Nc4ccccc43)c(O)o2)cc1,0.8,8.8,51.5*,1.1,10.0,12.2,34.8*,20.1*
O=C(CSCc1ccc(Cl)cc1)Nc1ccc(Br)cc1C(=O)O,-2.3,-10.7,43.9*,3.1,nt,-6.4,36.0*,8.7*
COc1ccc(C)cc1NC(=O)NNC(=O)c1cc2ccccc2cc1O,-0.8,-13.9,58.0*,-0.9,nt,4.9,41.9*,14.6*
Cc1cc(NS(=O)(=O)c2ccc(NC(=O)COc3ccc(Br)cc3)cc2)nc(C)n1,-0.9,-5.2,35.5*,2.9,nt,-4.5,35.5*,10.3*
Cc1nn(-c2cccc(Cl)c2)c2nc(-c3ccco3)cc(C(=O)O)c12,-0.3,3.2,71.7*,12.6,-9.0,7.2,77.4*,39.7*
O=C(Nc1ccccc1)OCCN1CCCC12CCC(c1ccccc1)CC2 (centres undefined),nt,nt,nt,3.9,nt,nt,nt,nt
COC(=O)c1sc(NC(=S)NNC(=O)c2c(Br)c(C)nn2C)c(C(=O)OC)c1C,-1.2,0.4,69.2*,10.6,nt,8.0,90.1*,70.1*
Cc1cccc(NC(=O)c2nc[nH]c2C(=O)Nc2cc(Br)ccc2F)c1,9.8,-7.2,2.8,-3.4,nt,-2.9,nt,nt
O=C(Nc1nccs1)c1cc(-c2ccco2)nc2ccccc12,-9.1,-0.1,37.7*,10.1,-4.3,5.1,25.2,17.3*
S=c1[nH]c2ccc(Cl)cc2[nH]1,-6.6,-10.5,1.2,1.4,-1.6,-3.8,nt,nt
O=C(O)c1ccc(Cl)c(S(=O)(=O)Nc2cccc(C(=O)Nc3cccc(C(F)(F)F)c3)c2)c1,-5.8,-2.8,39.1*,-0.2,-1.6,-2.8,24.1,7.9*
C=CCc1cccc(C=Nc2ccc(Br)cc2)c1O,-5.9,-3.8,2.4,-0.2,6.4,-0.4,nt,nt
CC1CCN(S(=O)(=O)c2ccc3c(c2)c(=O)c(C(=O)NCc2cccs2)cn3C)CC1,1.7,-10.3,42.9*,-1.2,1.2,-2.6,9.8,7.5*
